The values below come from the OligoGym collection.
Note: reference of the scale not given here.

The target in the first assay is GAB3. Description: pooled miR-30 sensor sort-seq; sequence = guide strand. The settings on record: shRNA.
In the case of TAGTACTCCAAGACATCGGGGT, the sensor-assay potency score (higher = more potent) was found to be 0.697.
On the same count and under the same terms, then TTGCAGACCTGACTGATGCTGT, with 0.324; and TTGAGATCTCTATTCACTGGGG, with 0.467.
The same measure, in the same setting: the value for TTCCACACTGCACACTCGCTGA was -0.565.
Same read-out and setting: the value for TTTCGATGTAGCTTTCTTCGTC was 0.694; that for TTATTCTGAAATTCCTTCCGAA was 0.459.
In turn, TTGACCTGTGTTGACCATCAGT displayed a sensor-assay potency score (higher = more potent) of -0.72.

The target of another assay is GABBR1. The assay is described as above. The settings on record: shRNA.
In the case of TAGACAAATTGCACATGCCTAC, the sensor-assay potency score (higher = more potent) was -0.546.
Still for that read-out and setting: the value for TTCTCATCAACTATCCACTGGA was 0.124; that for TTGTTGTTGGTCGATGACCCTG was -1.05; that for ATGGTAGCAATCTTCTTCCAGC was -1.28.
On the same count and under the same terms, then TTCTCCTTCTCCAACAGCCGGG, with -0.705; and TAAGACTTGGAGCAGATTCGGA, with -0.862.
Same read-out and setting: then TAGTCCGGCAGGATGTCCCTGC, with -0.16; and TTGTGAGTGTAGACTGAGGGTA, with -0.0666.
TTGAGATTCGGGGAGATCCTTC gave a sensor-assay potency score (higher = more potent) of -0.396.
Take TTCTGTGACAAGGAGAGGGTGT: the sensor-assay potency score (higher = more potent) was determined as 0.0904.
TTTTCAAAGAGTTTCACGCGGG yielded a sensor-assay potency score (higher = more potent) of -0.189.
On the same count and under the same terms, then TAGCCAATCTTCTTGTAGCTGC, with -0.0319; and TTCAGCATGACAATCTCAGTTG, with -0.723; and TAGTACATGAATGCAATGGAGA, with -0.803.
On the same count and under the same terms, the value for TCTTGGTGAACATGGAACCGTA was -1.08.
Regarding TAGGTCCATCTGTCTATCCCAA, the sensor-assay potency score (higher = more potent) was -0.913.
For the sequence TTGGATAGCATGTTCTTCCCAG, the sensor-assay potency score (higher = more potent) came to 0.0924.
Still for that read-out and setting: then TGAGGTTCCACATCCTAGCAGC, with -0.132; and TAGTTTCTCCACAAATTCCTGG, with -0.496.
Take TCCTTCTTTGTGAAGACCGTGT: the sensor-assay potency score (higher = more potent) is -0.749.
As for TGGATCACACTTGCTGTCGTGG, the sensor-assay potency score (higher = more potent) was -0.99.
